Source: paper PMC11062922 (Nature Chemical Biology, 2023)
Where two headings read alike, the source gives them in different places.

What was measured:
Parameters in all cases: species or system human, MV4-11 + K-562 + COLO205 + SK-N-BE2 + OVCAR-8
MAPK11 = conditions: read-out: apparent Kd, n = 1
TGFBR1 = conditions: read-out: apparent Kd, n = 1
TP53RK = conditions: read-out: apparent Kd; compound concentrations: 100 nM and 1000 nM (sheet 'Samples'), CATDS: 0.12819898124354101; n = 1
MAP4K2 = conditions: read-out: apparent Kd, n = 1
DDR1 = conditions: read-out: apparent Kd, n = 1
ACVR1 = conditions: read-out: apparent Kd, n = 1
AKT3 = conditions: read-out: apparent Kd, n = 1
RPS6KA1 = conditions: read-out: apparent Kd, n = 1
TEC = conditions: read-out: apparent Kd, n = 1
MAP4K3 = conditions: read-out: apparent Kd, n = 1
SLK = conditions: read-out: apparent Kd, n = 1
STK26 = conditions: read-out: apparent Kd, n = 1
NEK9 = conditions: read-out: apparent Kd, n = 1
PIK3C3 = conditions: read-out: apparent Kd; compound concentrations:100 nM and 1000 nM (sheet 'Samples'); n = 1
MAP2K2 = conditions: read-out: apparent Kd, compound concentrations: 100 nM and 1000 nM (sheet 'Samples'), n = 1
PIK3C2A = conditions: read-out: apparent Kd; compound concentrations: 100 nM and 1000 nM (sheet 'Samples'), CATDS: 9.3691802712770805E-2; n = 1
PIM2 = conditions: read-out: apparent Kd; compound concentrations:100 nM and 1000 nM (sheet 'Samples'); n = 1
MAP4K5 = conditions: read-out: apparent Kd; compound concentrations: 100 nM and 1000 nM (sheet 'Samples'), CATDS: 2.1531310564231101E-2; n = 1
[1] = compound concentrations:100 nM and 1000 nM (sheet 'Samples')

## Fc1ccc(-c2c(-c3ccncc3)[nH]c3cccnc23)cc1 [RO1153853-000]
MAPK11; compound concentrations: 100 nM and 1000 nM (sheet 'Samples'), CATDS: 6.1294477906433602E-2
  potency estimated from few doses: 838 nM
TGFBR1; compound concentrations: 100 nM and 1000 nM (sheet 'Samples'), CATDS: 5.3195917052411702E-2
  potency estimated from few doses: 1310 nM

## CONC1=NC(=O)/C(=C/c2ccc3ncccc3c2)S1 [RO4613269-000]
TP53RK
  potency estimated from few doses: 2200 nM

## Cc1cccc(-c2nc(Nc3ccncc3)c3sccc3n2)n1 [GW869641X]
MAP4K2; [1]
  potency estimated from few doses: 669 nM

## CC(C)N1CCC(n2cnc(-c3ccc(F)cc3)c2-c2ccnc(N)n2)CC1 [SB-223132]
DDR1; [1]
  potency estimated from few doses: 928 nM

## O=C1N=C(NCCc2ccc(Cl)cc2)S/C1=C\c1ccc2ncccc2c1 [RO4498479-000]
ACVR1; compound concentrations: 100 nM and 1000 nM (sheet 'Samples'), CATDS: 7.5426922392671601E-3
  potency estimated from few doses: 1230 nM
AKT3; compound concentrations: 100 nM and 1000 nM (sheet 'Samples'), CATDS: 7.4016289423583202E-3
  potency estimated from few doses: 1320 nM
DDR1; compound concentrations: 100 nM and 1000 nM (sheet 'Samples'), CATDS: 7.1142371440619002E-3
  potency estimated from few doses: 1530 nM
RPS6KA1; compound concentrations: 100 nM and 1000 nM (sheet 'Samples'), CATDS: 6.6850452112440202E-3
  potency estimated from few doses: 2010 nM
TEC; compound concentrations: 100 nM and 1000 nM (sheet 'Samples'), CATDS: 9.3913889163932396E-3
  potency estimated from few doses: 646 nM

## CNC(=O)c1ccccc1Nc1nc(Nc2ccc(N3CCOCC3)cc2)ncc1Cl.Cl [GSK1576028A]
MAP4K3; [1]
  potency estimated from few doses: 1670 nM
RPS6KA1; [1]
  potency estimated from few doses: 683 nM
SLK; [1]
  potency estimated from few doses: 1120 nM
STK26; [1]
  potency estimated from few doses: 1360 nM
TEC; [1]
  potency estimated from few doses: 57.7 nM
TGFBR1; [1]
  potency estimated from few doses: 780 nM

## CN(C)CC(O)COc1ccc(Nc2nccc(-c3cnn4nc(N5CCOCC5)ccc34)n2)cc1 (centres unmarked) [GW767488X]
ACVR1; [1]
  potency estimated from few doses: 455 nM
NEK9; [1]
  potency estimated from few doses: 314 nM
PIK3C3
  potency estimated from few doses: 581 nM

## COC(=O)c1cccc(NC(=O)NC2CCN(c3ccnc(Nc4cc(OC)c(OC)c(OC)c4)n3)C2)c1 (centres unmarked) [GSK1379767A]
MAP2K2; CATDS: 9.7469990790668801E-2
  potency estimated from few doses: 1880 nM
PIK3C2A
  potency estimated from few doses: 2080 nM

## Cc1ccccc1-n1ncc(C(=O)c2ccccc2)c1N [RO1151248-000]
MAPK11; compound concentrations: 100 nM and 1000 nM (sheet 'Samples'), CATDS: 3.0870042087065699E-2
  potency estimated from few doses: 552 nM

## CCN(CC)Cc1ccc(Nc2nccc(-c3cnn4ncccc34)n2)cc1 [GW780056X]
NEK9; compound concentrations: 100 nM and 1000 nM (sheet 'Samples'), CATDS: 2.0464339173062999E-2
  potency estimated from few doses: 1220 nM

## CS(=O)(=O)CCn1c(=O)c(Oc2ccc(F)cc2F)cc2cnc(NC3CCOCC3)nc21 [RO5027956-000]
AKT3; [1]
  potency estimated from few doses: 2170 nM
MAPK11; [1]
  potency estimated from few doses: 1730 nM
PIM2
  potency estimated from few doses: 1660 nM

## O=C(O)C(F)(F)F.O=C(O)C(F)(F)F.O=c1[nH]ccc2nc(N[C@@H]3CCCNC3)nc(Nc3ccc(S(=O)(=O)N4CCOCC4)cc3)c12.O=c1[nH]ccc2nc(N[C@@H]3CCCNC3)nc(Nc3ccc(S(=O)(=O)N4CCOCC4)cc3)c12 [GSK2177277A]
ACVR1; compound concentrations: 100 nM and 1000 nM (sheet 'Samples'), CATDS: 7.8898197775333495E-3
  potency estimated from few doses: 605 nM
MAP2K2; CATDS: 5.9505583835806203E-3
  potency estimated from few doses: 2520 nM
MAP4K2; compound concentrations: 100 nM and 1000 nM (sheet 'Samples'), CATDS: 1.18083453898033E-2
  potency estimated from few doses: 173 nM
MAP4K3; compound concentrations: 100 nM and 1000 nM (sheet 'Samples'), CATDS: 1.3665369195518201E-2
  potency estimated from few doses: 120 nM
MAP4K5
  potency estimated from few doses: 45.7 nM
RPS6KA1; compound concentrations: 100 nM and 1000 nM (sheet 'Samples'), CATDS: 7.3742407001506898E-3
  potency estimated from few doses: 792 nM
SLK; compound concentrations: 100 nM and 1000 nM (sheet 'Samples'), CATDS: 7.3686549547766099E-3
  potency estimated from few doses: 794 nM
TGFBR1; compound concentrations: 100 nM and 1000 nM (sheet 'Samples'), CATDS: 6.2904955022957598E-3
  potency estimated from few doses: 1740 nM

## CCn1c(-c2nonc2N)nc2c(C#CC(C)(C)O)nc(O[C@@H](CN)c3ccccc3)cc21.O=C(O)C(F)(F)F [GSK1007102B]
AKT3; [1]
  potency estimated from few doses: 719 nM

## COc1ccc(-c2cc3c(N)ncnc3o2)cc1 [GW642138X]
MAP2K2; CATDS: 0.100903208593323
  potency estimated from few doses: 1800 nM
STK26; compound concentrations: 100 nM and 1000 nM (sheet 'Samples'), CATDS: 0.100922192371782
  potency estimated from few doses: 1800 nM

## NCC(NC(=O)c1cc(-c2cn[nH]c2)c(-c2ccnc3[nH]ccc23)s1)c1ccccc1.NCC(NC(=O)c1cc(-c2cn[nH]c2)c(-c2ccnc3[nH]ccc23)s1)c1ccccc1.O=C(O)C(F)(F)F.O=C(O)C(F)(F)F (centres unmarked) [GSK1325775A]
ACVR1; compound concentrations: 100 nM and 1000 nM (sheet 'Samples'), CATDS: 3.5400947915422802E-2
  potency estimated from few doses: 1180 nM
